# In PubChem BioAssay (NCI):
# This is part of a sample that, as a whole, favours compounds with a hit. Of some 79,000 tested, about 15% had one in any assay. A number with no mark means an inactive call. Active and inactive are the calls of the source. Rule as the data show it: active = growth inhibition above about 70%; inactive = the rest.
# Legend:
# [1] = NCI Yeast Anticancer Drug Screen. Data for the rad50 strain (AID 155);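 also: 0% = growth of vehicle-only cultures of the same strain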; conditions: S. cerevisiae rad50 strain growth inhibition; at 50.0 µM; stronger effect = higher value
# In short: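 Vehicle-treated cultures provide the reference for the growth inhibition reported for compound-exposed, repair-deficient yeast.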
# [2] = NCI Yeast Anticancer Drug Screen. Data for the mec2-1 strain (AID 157); conditions: S. cerevisiae mec2-1 strain, at 50.0 µM, stronger effect = higher value
# In short: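 Using mec2-1 yeast: add compound, measure growth, express inhibition versus vehicle-treated cultures.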
# [3] = NCI Yeast Anticancer Drug Screen. Data for the sgs1 mgt1 strain (AID 161);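 also: 0% = growth of cultures given vehicle only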; conditions: S. cerevisiae sgs1 mgt1 strain, at 50.0 µM, stronger effect = higher value
# In short: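 Percent growth inhibition was derived by comparing compound-exposed mutant yeast with vehicle-exposed cultures. The strain carries alterations in DNA damage repair.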
# [4] = NCI Yeast Anticancer Drug Screen. Data for the cln2 rad14 strain (AID 165);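 also: 0% = growth equal to vehicle treated cultures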; conditions: S. cerevisiae cln2 rad14 strain, at 50.0 µM, stronger effect = higher value
# In short: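 Yeast strain cln2 rad14, bearing defects in cell cycle control and DNA repair, serves as the test system; values reflect growth inhibition compared with vehicle.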
# [5] = NCI Yeast Anticancer Drug Screen. Data for the bub3 strain (AID 167); conditions: S. cerevisiae bub3 mutant strain, at 50.0 µM, stronger effect = higher value
# In short: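 Mutant yeast screening strain plus compound; vehicle-treated cultures serve as the 0% inhibition reference.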
# [6] = NCI Yeast Anticancer Drug Screen. Data for the mlh1 rad18 strain (AID 175); conditions: S. cerevisiae mlh1 rad18 strain growth inhibition; at 50.0 µM; stronger effect = higher value
# In short: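 Steps: expose repair-defective yeast to compound; measure growth; express inhibition against vehicle-treated controls.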
SMILES,growth inhibition [1],growth inhibition [2],growth inhibition [3],growth inhibition [4],growth inhibition [5],growth inhibition [6]
Cc1cc2c(-c3ccc(Cl)cc3)oc(-c3ccc(Cl)cc3)c2cc1C,-7.35%,15.8%,-6.35%,2.85%,-15.4%,-9.5%
CC1NNC(=S)NN1,-19.3%,1.35%,0.85%,-9.7%,1.4%,11.8%
CC(=O)CC(=O)c1cc(C(C)=O)c(O)c(C(C)=O)c1,-11.8%,0.75%,11%,-3.3%,-11.1%,7.8%
CCOC(=O)C(NC(C)=O)C(O)c1ccc(Cl)cc1Cl (stereo not drawn),18.4%,3.4%,0.05%,-45.9%,-9.4%,19.7%
Nc1[nH]c(=O)nc2c1cnn2Cc1ccccc1,-0.75%,-10.1%,-14.2%,-12.2%,-2.7%,-3.8%
OCc1ccccc1C1CSCSC1,-7.2%,-29.1%,-37.5%,-30.9%,-21.4%,-12.2%
COc1cccc(NC(=S)NNC(=S)NNc2ccccc2)c1,59.4%,60.2%,70.3% (active),43%,65.2%,63.6%
O=C(O)C1c2ccccc2-c2ccccc21,52.4%,31.6%,41.5%,-37.7%,37.6%,39%
COc1ccc(CCN2C(=O)c3cccc4c(Br)ccc(c34)C2=O)cc1,23.8%,1.3%,18.6%,14.5%,44.6%,35.9%
CC(C)c1cccc(C(C)C)c1NC(=O)C(=O)C(C(=O)c1ccccc1-c1ccccc1)C1OC(=O)c2ccccc21 (stereo not drawn),8.2%,3.8%,19.6%,-49.2%,-3.05%,8%
C=C1CC(CCCCCCC2CC(=C)C(=O)O2)OC1=O (stereo not drawn),11.2%,1.05%,-0.35%,2.3%,25.4%,-25.9%
CC1CC/C(=N\O)CCCCC(=O)O1 (stereo not drawn),-3.45%,-0.35%,2.15%,-33.4%,2.9%,0.85%
CCCCC1SC2=NCCN2C1(O)c1ccc(Cl)cc1 (stereo not drawn),14.6%,3.55%,28.9%,18%,31.3%,26.5%
S=c1[nH][nH]c(=S)c2[nH]cnc12,1.6%,-3.1%,-5.55%,-18.4%,2.2%,-0.4%
COc1cc([N+](=O)[O-])cc(C=O)c1O,6.8%,28.4%,0.7%,-67.5%,-38.8%,11.7%
O=C1C=CC(c2ccccc2)(c2ccccc2)O1,-32.7%,-10.8%,-15.3%,-22.4%,-8.35%,-7.1%
O=COC1CC2CC1c1ccccc12 (stereo not drawn),4.8%,-9.7%,-1.7%,-7.8%,-3.85%,6.8%
O=C(c1ccc(Cl)cc1)N(C(=S)N1CCN(c2ccccc2)CC1)C1CCCCC1,7.95%,-11.3%,-19.5%,22.7%,-21%,-4.05%
CC1C=CC(C)c2c(-c3ccccc3)oc(-c3ccccc3)c21 (stereo not drawn),17%,8.6%,-1.5%,-2.6%,-0.4%,9.7%

SMILES,growth inhibition [1],growth inhibition [2],growth inhibition [3],growth inhibition [4],growth inhibition [5],growth inhibition [6]
CCOC(=O)c1cc(C=O)oc1C,6.8%,-4.2%,-8.1%,-42.6%,2%,-0.75%
Cc1ccc(C(C)(C#N)Nc2ccccc2)cc1 (stereo not drawn),-7.05%,-1.8%,-8.2%,-25.2%,-11.2%,-0.45%
CC12CCC/C(=N\NC(N)=S)C1C(=O)NC(=O)C2 (stereo not drawn),-6.8%,2.65%,-2.6%,33%,12.4%,7.15%
Brc1ccc[n+](CCc2ccccc2)c1,-2.7%,15.1%,-6.7%,7.75%,5.7%,9.5%
CC(C)(C)c1ccc(SC(=O)Nc2cccc(Cl)c2Cl)cc1,8.35%,14.3%,18.1%,13.8%,24.4%,20.9%
O=S(=O)([O-])c1ccc(N=Cc2ccccc2[O-])cc1.O=S(=O)([O-])c1ccc(N=Cc2ccccc2[O-])cc1.[Co+2],16.6%,2.25%,-15.2%,23.4%,9.25%,-9.65%
C[N+](C)(C)CCCOC1=Nc2ccccc2O/C1=C/c1ccccc1,-52.2%,2.1%,-6.3%,-27.4%,-4.1%,18.5%
COc1ccc(NS(=O)c2ccc(Cl)cc2)cc1 (stereo not drawn),13%,12.8%,28.3%,8.65%,11.4%,13.9%
Cc1ccc(-c2cc(=O)c(=O)[nH][nH]2)cc1,-12.5%,22.1%,-11.6%,4.85%,-13.7%,27.2%
O=C(NC(=O)C(Cl)Cl)OC1c2cc(Cl)ccc2-c2c(Cl)cc(Cl)cc21 (stereo not drawn),99.1% (active),99.5% (active),99.3% (active),98.8% (active),97.8% (active),99.2% (active)
CC1=CC(c2ccccc2)(c2ccccc2)c2ccccc21,0.1%,3%,5%,-19.1%,1.7%,-17.4%
O=C(C[n+]1ccncc1)c1ccc2c(c1)CCCC2,-8.7%,10.8%,14.7%,-5.95%,46.1%,20.5%
CC1OC(OCC2COC(O)(Oc3c(-c4ccc(O)c(O)c4)oc4cc(O)cc(O)c4c3=O)C(O)C2O)C(O)C(O)C1O (stereo not drawn),20.1%,-29.4%,-15.8%,0.6%,8.05%,13.9%
Cc1ccc(S(=O)OCC23CC4CC(CC(C4)C2)C3)cc1 (stereo not drawn),17.5%,1.6%,-1.05%,17.5%,-5.55%,-30.6%
COCC1(c2ccccc2)NC(=O)N(C)C1=O (stereo not drawn),-3.05%,-2.15%,-1.35%,-9.15%,-7.35%,-2%
Cc1csc(NNC(=O)Nc2ccccc2)n1,36.7%,14.2%,-35.5%,18.4%,-8.65%,7.5%
CCN(CC)S(=O)(=O)Nc1c(C)n(C)n(-c2ccccc2)c1=O,-5.6%,-17.2%,-4.05%,-3.7%,-2%,14%
O=C(O)c1ccc(Nc2nc3ccccc3nc2-c2cccs2)cc1,2.9%,18.6%,5.95%,20.7%,12.2%,-9.7%
COc1ccc(NC(=O)CC(=O)N2N=C(N(CCC#N)c3ccccc3Cl)CC2c2ccccc2)cc1 (stereo not drawn),-13.4%,-23.6%,-1%,10.7%,-4.55%,-28.9%
